Test results as given in PubChem BioAssay AID1159580 (chemical genetic matrix, 2015).
Where “and” joins values, the source holds several entries; their conditions need not be identical. Equal entries are not always repeated. Screen size: about 5,500 compounds; about 2,000 (36%) were called active. Not shown: some 18% with an inconclusive outcome. Rule as the data show it: active = normalized growth mostly below about 0.91 (no sharp cut-off); inconclusive = no clear call, values can overlap the other calls; inactive = mostly above about 0.92. This is one part of the list.

Experiment: chemical genetic growth profiling, strain panel (AID 1159580);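 also: tested at 20 µM; growth read once vehicle control cultures reached saturation at 30 °C; 1 = growth at the plate median or of vehicle wells; lower values mean less growth of the strain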
Conditions: growth OD

Measured: normalized growth

CCCC(C(=O)OCCN(CC)CC)(c1ccccc1)c1ccccc1
inactive: S. cerevisiae deletion strains, locus YJR075W, strain HOC1, stronger effect = lower value 1 and 0.971 | S. cerevisiae deletion strains, locus YKL009W, strain mrt4, stronger effect = lower value 0.982 | S. cerevisiae deletion strains, locus YKL068W, stronger effect = lower value 0.995 | S. cerevisiae deletion strains, locus YKL085W, strain MDH1 (second series), stronger effect = lower value 0.99 | S. cerevisiae deletion strains, locus YKL085W, strain MDH1, stronger effect = lower value 0.99 | S. cerevisiae deletion strains, locus YKL160W, strain elf1, stronger effect = lower value 0.982 | S. cerevisiae deletion strains, locus YKL190W, strain CNB1, stronger effect = lower value 0.995 | S. cerevisiae deletion strains, locus YKR001C, strain vps1, stronger effect = lower value 0.999 | S. cerevisiae deletion strains, locus YKR026C, strain gcn3, stronger effect = lower value 1 | S. cerevisiae deletion strains, locus YKR091W, strain srl3, stronger effect = lower value 1 | S. cerevisiae deletion strains, locus YLL001W, strain dnm1, stronger effect = lower value 0.998 | S. cerevisiae deletion strains, locus YLL026W, stronger effect = lower value 1.01 | S. cerevisiae deletion strains, locus YLL041C, strain sdh2, stronger effect = lower value 1 | S. cerevisiae deletion strains, locus YLR027C, strain aat2, stronger effect = lower value 1 | S. cerevisiae deletion strains, locus YLR039C, strain RIC1, stronger effect = lower value 1.16 | S. cerevisiae deletion strains, locus YLR058C, strain SHM2, stronger effect = lower value 1.01 | S. cerevisiae deletion strains, locus YLR102C, strain apc9, stronger effect = lower value 0.994 | S. cerevisiae deletion strains, locus YLR113W, strain HOG1, stronger effect = lower value 0.966 | S. cerevisiae deletion strains, locus YLR221C, strain rsa3, stronger effect = lower value 0.991 | S. cerevisiae deletion strains, locus YLR258W, strain gsy2, stronger effect = lower value 0.989 | S. cerevisiae deletion strains, locus YLR262C, strain YPT6 (second series), stronger effect = lower value 1.12 | S. cerevisiae deletion strains, locus YLR262C, strain YPT6, stronger effect = lower value 1.25 | S. cerevisiae deletion strains, locus YLR268W, strain sec22, stronger effect = lower value 0.977 | S. cerevisiae deletion strains, locus YLR320W, strain mms22, stronger effect = lower value 0.968 | S. cerevisiae deletion strains, locus YLR330W, strain CHS5, stronger effect = lower value 1.01 | S. cerevisiae deletion strains, locus YLR342W, strain FKS1 (second series), stronger effect = lower value 0.941 | S. cerevisiae deletion strains, locus YLR342W, strain FKS1, stronger effect = lower value 0.999 | S. cerevisiae deletion strains, locus YLR357W, strain rsc2, stronger effect = lower value 0.935 | S. cerevisiae deletion strains, locus YLR370C, strain arc18, stronger effect = lower value 1 | S. cerevisiae deletion strains, locus YLR371W, strain rom2, stronger effect = lower value 0.985 | S. cerevisiae deletion strains, locus YLR384C, strain iki3, stronger effect = lower value 1.01 | S. cerevisiae deletion strains, locus YLR418C, strain cdc73, stronger effect = lower value 0.883 | S. cerevisiae deletion strains, locus YML016C, strain PPZ1, stronger effect = lower value 1.01 | S. cerevisiae deletion strains, locus YML032C, strain rad52, stronger effect = lower value 0.989 | S. cerevisiae deletion strains, locus YML120C, strain ndi1, stronger effect = lower value 0.989 | S. cerevisiae deletion strains, locus YML124C, strain tub3, stronger effect = lower value 0.995 | S. cerevisiae deletion strains, locus YMR058W, strain fet3, stronger effect = lower value 1 | S. cerevisiae deletion strains, locus YMR078C, strain ctf18, stronger effect = lower value 0.99 | S. cerevisiae deletion strains, locus YMR125W, strain sto1, stronger effect = lower value 1.01 | S. cerevisiae deletion strains, locus YMR129W, stronger effect = lower value 0.983 | S. cerevisiae deletion strains, locus YMR205C, strain PFK2, stronger effect = lower value 0.972 | S. cerevisiae deletion strains, locus YMR223W, strain ubp8, stronger effect = lower value 0.967 | S. cerevisiae deletion strains, locus YMR231W, strain pep5, stronger effect = lower value 1.01 | S. cerevisiae deletion strains, locus YMR263W, strain SAP30, stronger effect = lower value 1 | S. cerevisiae deletion strains, locus YMR307W, strain GAS1, stronger effect = lower value 1.03 | S. cerevisiae deletion strains, locus YNL067W, strain RPL9B, stronger effect = lower value 0.996 | S. cerevisiae deletion strains, locus YNL071W, strain lat1, stronger effect = lower value 0.957 | S. cerevisiae deletion strains, locus YNL128W, strain TEP1, stronger effect = lower value 0.992 | S. cerevisiae deletion strains, locus YNL153C, strain GIM3, stronger effect = lower value 1.02 and 1.01 | S. cerevisiae deletion strains, locus YNL183C, strain NPR1, stronger effect = lower value 0.946 | S. cerevisiae deletion strains, locus YNL197C, strain WHI3, stronger effect = lower value 1.01 | S. cerevisiae deletion strains, locus YNL209W, strain ssb2, stronger effect = lower value 1.02 | S. cerevisiae deletion strains, locus YNL224C, strain SQS1, stronger effect = lower value 1.02 | S. cerevisiae deletion strains, locus YNL233W, strain BNI4, stronger effect = lower value 1.01 | S. cerevisiae deletion strains, locus YNL248C, strain rpa49, stronger effect = lower value 0.989 | S. cerevisiae deletion strains, locus YNL250W, strain rad50, stronger effect = lower value 0.981 | S. cerevisiae deletion strains, locus YNL271C, strain bni1, stronger effect = lower value 0.994 | S. cerevisiae deletion strains, locus YNL298W, strain CLA4, stronger effect = lower value 0.989 | S. cerevisiae deletion strains, locus YNL307C, strain MCK1, stronger effect = lower value 0.983 | S. cerevisiae deletion strains, locus YNL322C, strain KRE1 (second series), stronger effect = lower value 1.01 | S. cerevisiae deletion strains, locus YNL322C, strain KRE1, stronger effect = lower value 0.985 | S. cerevisiae deletion strains, locus YNR049C, strain mso1, stronger effect = lower value 1.01 | S. cerevisiae deletion strains, locus YNR052C, strain pop2, stronger effect = lower value 0.986 | S. cerevisiae deletion strains, locus YOL006C, strain TOP1, stronger effect = lower value 1.05 | S. cerevisiae deletion strains, locus YOL012C, strain htz1 0.951 | S. cerevisiae deletion strains, locus YOL147C, strain pex11, stronger effect = lower value 0.995 | S. cerevisiae deletion strains, locus YOR001W, strain rrp6, stronger effect = lower value 0.977 | S. cerevisiae deletion strains, locus YOR061W, strain CKA2, stronger effect = lower value 1.01 | S. cerevisiae deletion strains, locus YOR069W, strain VPS5, stronger effect = lower value 1 | S. cerevisiae deletion strains, locus YOR070C, strain gyp1, stronger effect = lower value 1 | S. cerevisiae deletion strains, locus YOR080W, strain dia2, stronger effect = lower value 0.993 | S. cerevisiae deletion strains, locus YOR083W, strain WHI5 (second series), stronger effect = lower value 0.993 | S. cerevisiae deletion strains, locus YOR083W, strain WHI5, stronger effect = lower value 0.983 | S. cerevisiae deletion strains, locus YOR106W, strain vam3, stronger effect = lower value 0.979 | S. cerevisiae deletion strains, locus YOR136W, strain idh2, stronger effect = lower value 0.993 | S. cerevisiae deletion strains, locus YOR144C, strain elg1, stronger effect = lower value 0.989 | S. cerevisiae deletion strains, locus YOR184W, strain ser1, stronger effect = lower value 0.99 | S. cerevisiae deletion strains, locus YOR231W, strain MKK1, stronger effect = lower value 0.98 | S. cerevisiae deletion strains, locus YOR265W, strain rbl2, stronger effect = lower value 1.01 | S. cerevisiae deletion strains, locus YOR270C, strain vph1, stronger effect = lower value 0.942 | S. cerevisiae deletion strains, locus YOR290C, strain snf2, stronger effect = lower value 0.998 | S. cerevisiae deletion strains, locus YOR316C, strain cot1, stronger effect = lower value 1 | S. cerevisiae deletion strains, locus YPL051W, strain arl3, stronger effect = lower value 0.972 | S. cerevisiae deletion strains, locus YPL055C, strain LGE1, stronger effect = lower value 1.01 | S. cerevisiae deletion strains, locus YPL078C, strain atp4, stronger effect = lower value 0.998 | S. cerevisiae deletion strains, locus YPL106C, strain sse1, stronger effect = lower value 1.02 | S. cerevisiae deletion strains, locus YPL240C, strain hsp82, stronger effect = lower value 0.998 | S. cerevisiae deletion strains, locus YPL241C, strain CIN2, stronger effect = lower value 1 | S. cerevisiae deletion strains, locus YPL256C, strain CLN2, stronger effect = lower value 0.994 | S. cerevisiae deletion strains, locus YPR119W, strain clb2, stronger effect = lower value 0.996 | S. cerevisiae deletion strains, locus YPR141C, strain kar3, stronger effect = lower value 0.996 | S. cerevisiae deletion strains, locus YPR163C, strain tif3, stronger effect = lower value 0.995 | S. cerevisiae deletion strains, locus YPR167C, strain met16, stronger effect = lower value 0.993 | S. cerevisiae deletion strains, strain wtn01, stronger effect = lower value 0.974 | S. cerevisiae strains, strain wild type, stronger effect = lower value 1.01
